Inhibition data for 34 molecules are collected here from ChEMBL document CHEMBL1961873, “Compounds: GSK PKIS; Assays: Nanosyn kinase panel” (2012).

Molecules are shown by their SMILES.

The first experiment concerns the target Cyclin-dependent kinase 2 (Homo sapiens) (UniProt P24941). The conditions noted are these: at 0.1 µM.
As a reminder, the inhibition is the relative decrease from the control value, in per cent. Take `NS(=O)(=O)c1ccc(N/N=C2\C(=O)Nc3ccc(C(=O)NCCCn4ccnc4)cc32)cc1`: the inhibition amounted to 97.4%.
On the same count and under the same terms, under `O=C(Nc1ccc(Oc2ccc3[nH]c(NC(=O)c4ccccc4)nc3c2)cc1)Nc1cc(C(F)(F)F)ccc1F` stands 0.68%; under `COc1ccc2cc(-c3c(-c4ccncc4)nc(-c4ccc([S+](C)[O-])cc4C)n3C)ccc2c1` (stereo not drawn), 0.63%; under `Cc1ccc(NC(=O)c2ccoc2)cc1-c1ccc(C(=O)NCC2CC2)cc1`, -0.08%.
The same measure, in the same setting: the result for `C[C@@H](Oc1cc(-n2cnc3ccc(OC4CCN(C)CC4)cc32)sc1C(N)=O)c1ccccc1Cl` reads -1.38%; that for `CN(c1ccc(NC(=O)Nc2c(Cl)cccc2Cl)cc1)c1ccnc(Nc2cccc(CS(C)(=O)=O)c2)n1`, 3.62%; that for `Fc1ccc(-c2ncn(C3CCNCC3)c2-c2ccnc(Oc3ccc(Oc4ccccc4)cc3)n2)cc1`, 3.49%.
Same read-out and setting: under `COc1cccc(/C=N/Nc2ncnc3c2cnn3-c2cccc(OC)c2)c1` stands 1.78%; under `O=C(Nc1n[nH]c2nc(-c3ccc(O)cc3)c(Br)cc12)C1CC1`, 63.1%.
`COc1cc2ncn(-c3cc(OCc4ccccc4C(F)(F)F)c(C(C)=O)s3)c2cc1OC`: the inhibition was 0.94%.
The same measure, in the same setting: under `Cc1ccc(C(=O)NC2CCC2)cc1-c1ccc(C(=O)NCC2CC2)cc1` stands 2.38%.
In the case of `COC(=O)Nc1nc2ccc(Sc3ccc(NC(=O)Nc4cc(C(F)(F)F)ccc4F)cc3)cc2[nH]1`, the inhibition is -0.08%.
`COc1ccc(-c2ccc3c(NC(=O)C4CC4)n[nH]c3n2)cc1`: the inhibition worked out at 1.61%.
As for `Cc1ccc(C(=O)NC(C)C)cc1-c1ccc(C(=O)NCC2CC2)cc1`, the inhibition was determined as 0.33%.
For `O=C(Nc1n[nH]c2cc(-c3ccccc3)ccc12)C1CC1`, the inhibition is 3.52%.
Regarding `CNC(=O)c1cncc(/C=C/c2c(C)cccc2C)c1`, the inhibition was -3.98%.
Same read-out and setting: the result for `C/C(Nc1ccc(S(N)(=O)=O)cc1)=C1/C(=O)Nc2ccccc21` reads 7.75%.
Turning to `NC(=O)c1ccc(Oc2nccc(-c3c(-c4ccc(F)cc4)ncn3C3CCNCC3)n2)cc1`, the inhibition came out at 3.34%.
Same read-out and setting: under `NC(=O)Cc1ccccc1Oc1nccc(-c2c(-c3ccc(F)cc3)ncn2C2CCNCC2)n1` stands 1.15%; under `NCc1ccc(-n2c(-c3nonc3N)nc3cnccc32)cc1`, 5.13%; under `O=C(Nc1n[nH]c2cc(-c3cc(F)ccc3F)ccc12)C1CC1`, 2.01%.
Same read-out and setting: under `NS(=O)(=O)c1ccc(N/N=C2\C(=O)Nc3ccc(-c4cnco4)cc32)cc1` stands 85.8%; under `N#Cc1ccc(Oc2nccc(-c3c(-c4ccc(F)cc4)ncn3C3CCNCC3)n2)cc1`, 0.77%; under `O=C(Nc1n[nH]c2nc(-c3ccco3)ccc12)C1CC1`, 3.24%.
Still for that read-out and setting: the result for `NS(=O)(=O)c1ccc(Nc2cc(-c3ccc(O)c(F)c3)n[nH]2)cc1` reads 53.3%; that for `COc1cccc(-n2cnc3c(N/N=C/c4ccncc4)ncnc32)c1`, -3.99%.
As to `COc1cc(N2CCN(C(C)C)CC2)ccc1Nc1nc(Nc2ccc(F)cc2C(=O)NC[C@@H](O)CO)c2cc[nH]c2n1`, the inhibition was -1.75%.
With `Fc1ccc(-c2ncn(C3CCNCC3)c2-c2ccnc(Oc3ccc4c(c3)OCO4)n2)cc1`, the inhibition is 1.83%.
On the same count and under the same terms, under `COc1cc(Nc2ncc(-c3ccccc3)o2)cc(OC)c1OC` stands 0.56%.
Same read-out and setting: under `Fc1ccc(-c2nc3n(c2-c2ccncc2)CCS3)cc1` stands -1.04%; under `COc1ccc(C2=C(N3CCc4ccccc43)C(=O)NC2=O)cc1`, 3.48%; under `C[C@@H](Oc1cc(-n2cnc3ccc(OCC4CCN(C)CC4)cc32)sc1C(N)=O)c1ccccc1Cl`, 3.1%.
Same read-out and setting: the result for `O=C(NCC1CC1)c1ccc(-c2cccc(C(=O)NC3CC3)c2)cc1` reads 1.17%; that for `Fc1ccc(-c2ncn(CCCN3CCOCC3)c2-c2ccncc2)cc1`, 1.19%.

A further experiment shares this target. As to conditions: at 1 µM.
Regarding `NS(=O)(=O)c1ccc(N/N=C2\C(=O)Nc3ccc(C(=O)NCCCn4ccnc4)cc32)cc1`, the inhibition worked out at 97.9%.
Still for that read-out and setting: under `O=C(Nc1ccc(Oc2ccc3[nH]c(NC(=O)c4ccccc4)nc3c2)cc1)Nc1cc(C(F)(F)F)ccc1F` stands 4.24%.
Regarding `COc1ccc2cc(-c3c(-c4ccncc4)nc(-c4ccc([S+](C)[O-])cc4C)n3C)ccc2c1` (stereo not drawn), the inhibition was -1.45%.
On to `Cc1ccc(NC(=O)c2ccoc2)cc1-c1ccc(C(=O)NCC2CC2)cc1`, for which the inhibition was determined as 1.04%.
Regarding `C[C@@H](Oc1cc(-n2cnc3ccc(OC4CCN(C)CC4)cc32)sc1C(N)=O)c1ccccc1Cl`, the inhibition is -0.94%.
Same read-out and setting: under `CN(c1ccc(NC(=O)Nc2c(Cl)cccc2Cl)cc1)c1ccnc(Nc2cccc(CS(C)(=O)=O)c2)n1` stands 12.2%; under `Fc1ccc(-c2ncn(C3CCNCC3)c2-c2ccnc(Oc3ccc(Oc4ccccc4)cc3)n2)cc1`, 4.28%; under `COc1cccc(/C=N/Nc2ncnc3c2cnn3-c2cccc(OC)c2)c1`, 5.08%.
The same measure, in the same setting: the result for `O=C(Nc1n[nH]c2nc(-c3ccc(O)cc3)c(Br)cc12)C1CC1` reads 108%.
Consider `COc1cc2ncn(-c3cc(OCc4ccccc4C(F)(F)F)c(C(C)=O)s3)c2cc1OC`, for which the inhibition was found to be 2.63%.
On the same count and under the same terms, under `Cc1ccc(C(=O)NC2CCC2)cc1-c1ccc(C(=O)NCC2CC2)cc1` stands 0.45%.
On to `COC(=O)Nc1nc2ccc(Sc3ccc(NC(=O)Nc4cc(C(F)(F)F)ccc4F)cc3)cc2[nH]1`, for which the inhibition is 6.71%.
For the molecule `COc1ccc(-c2ccc3c(NC(=O)C4CC4)n[nH]c3n2)cc1`, the inhibition was 10.7%.
On the same count and under the same terms, under `Cc1ccc(C(=O)NC(C)C)cc1-c1ccc(C(=O)NCC2CC2)cc1` stands -0.04%; under `O=C(Nc1n[nH]c2cc(-c3ccccc3)ccc12)C1CC1`, 11.2%.
Regarding `CNC(=O)c1cncc(/C=C/c2c(C)cccc2C)c1`, the inhibition worked out at 4.82%.
The same measure, in the same setting: under `C/C(Nc1ccc(S(N)(=O)=O)cc1)=C1/C(=O)Nc2ccccc21` stands 56%.
On to `NC(=O)c1ccc(Oc2nccc(-c3c(-c4ccc(F)cc4)ncn3C3CCNCC3)n2)cc1`, for which the inhibition worked out at 3.6%.
`NC(=O)Cc1ccccc1Oc1nccc(-c2c(-c3ccc(F)cc3)ncn2C2CCNCC2)n1`: the inhibition stood at 2%.
On to `NCc1ccc(-n2c(-c3nonc3N)nc3cnccc32)cc1`, for which the inhibition is 30.4%.
Same read-out and setting: under `O=C(Nc1n[nH]c2cc(-c3cc(F)ccc3F)ccc12)C1CC1` stands 17.3%; under `NS(=O)(=O)c1ccc(N/N=C2\C(=O)Nc3ccc(-c4cnco4)cc32)cc1`, 94.4%; under `N#Cc1ccc(Oc2nccc(-c3c(-c4ccc(F)cc4)ncn3C3CCNCC3)n2)cc1`, 1.99%.
On to `O=C(Nc1n[nH]c2nc(-c3ccco3)ccc12)C1CC1`, for which the inhibition turned out to be 6.79%.
The same measure, in the same setting: under `NS(=O)(=O)c1ccc(Nc2cc(-c3ccc(O)c(F)c3)n[nH]2)cc1` stands 78.9%.
On the same count and under the same terms, under `COc1cccc(-n2cnc3c(N/N=C/c4ccncc4)ncnc32)c1` stands 8.02%; under `COc1cc(N2CCN(C(C)C)CC2)ccc1Nc1nc(Nc2ccc(F)cc2C(=O)NC[C@@H](O)CO)c2cc[nH]c2n1`, 4.45%.
Regarding `Fc1ccc(-c2ncn(C3CCNCC3)c2-c2ccnc(Oc3ccc4c(c3)OCO4)n2)cc1`, the inhibition was determined as 3.44%.
With `COc1cc(Nc2ncc(-c3ccccc3)o2)cc(OC)c1OC`, the inhibition worked out at 9.21%.
On the same count and under the same terms, under `Fc1ccc(-c2nc3n(c2-c2ccncc2)CCS3)cc1` stands 1.08%; under `COc1ccc(C2=C(N3CCc4ccccc43)C(=O)NC2=O)cc1`, 3.47%; under `C[C@@H](Oc1cc(-n2cnc3ccc(OCC4CCN(C)CC4)cc32)sc1C(N)=O)c1ccccc1Cl`, 4.03%.
With `O=C(NCC1CC1)c1ccc(-c2cccc(C(=O)NC3CC3)c2)cc1`, the inhibition was found to be 9.03%.
Still for that read-out and setting: under `Fc1ccc(-c2ncn(CCCN3CCOCC3)c2-c2ccncc2)cc1` stands 0.72%.
